A selection: hits, their analogues and other compounds. The true share with any hit is near 1.2%.
Mtb BioA inh – blocks M. tuberculosis BioA enzyme activity; actives 0.096% (n = 360,000); purified M. tuberculosis BioA enzyme, plate reader; inhibition, % at 9.99 µM; in the data active = inhibition above about 40%
BH1578 lux ind – inducers of Vibrio cholerae quorum light production without autoinducers; V. cholerae BH1578 lux reporter, luminescence, 6 h; activation, % at 18.7 µM; actives 0.16% (n = 350,000); AID 588436; in the data active = activation mostly above about 9.7%, no sharp cut-off
Yp Topo-I inh – blocks Yersinia pestis topoisomerase I activity; AID 504884; actives 0.064% (n = 360,000); Y. pestis Topo-I cleavage product accumulation, plate reader; activity, % at 10 µM; in the data active = activity above about 50%, passing the limit was not always enough
DUSP3 inh – DUSP3 (human) phosphatase inhibition; inhibition, % at 13.3 µM; recombinant VHR phosphatase, pNPP absorbance; actives 0.52% (n = 290,000); P51452; in the data active = inhibition above about 50%
Target sequence (P51452 whole entry, looked up): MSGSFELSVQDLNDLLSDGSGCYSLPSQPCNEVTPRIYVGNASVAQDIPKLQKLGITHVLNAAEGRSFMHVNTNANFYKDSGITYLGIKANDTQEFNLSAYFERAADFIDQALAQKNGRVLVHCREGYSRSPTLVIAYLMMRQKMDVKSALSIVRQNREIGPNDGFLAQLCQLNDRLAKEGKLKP
TcdB GH inh – TcdB glycohydrolase inhibition | TcdB glycohydrolase enzymatic assay, plate reader | inhibition, % at 9.99 µM | actives 0.24% (n = 350,000); in the data active = inhibition above about 10%
PfHsp40 rescue – restores yeast growth despite PfHsp40 toxicity. S. cerevisiae expressing PfHsp40, growth rescue, ATP luminescence. growth rescue, % at 12.5 µM. actives 0.68% (n = 340,000). AID 504582; in the data active = growth rescue above about 28%, passing the limit was not always enough;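 also: yeast W303a lacking pdr1 and pdr3 grown in galactose medium; growth measured after three days at 30 °C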
Of the large screens only hits and unclear results are named; the others gave an inactive call.

COc1ccccc1C(=O)Nc1ccnn1C1CCN(Cc2cnc(N(C)C)s2)CC1	none
Oc1c(CN2CCc3ccccc3C2)cc(Cl)c2cccnc12	PfHsp40 rescue 282 (no result: TcdB GH inh)
O=C(Nc1ccc2c(c1)OCCO2)c1cc2ccccc2o1	TcdB GH inh 10
Cc1ccc2oc(=O)c3cc(C(=O)NCCCN4CCCC(C)C4)sc3c2c1 (stereo not drawn)	DUSP3 inh 51.2
CCCCn1c(N)c(-c2nc3ccccc3o2)c2c([N+](=O)[O-])nn(C)c(=O)c21	DUSP3 inh 55
COc1ccc(C(=O)NC(C(=O)NCc2ccccc2OC)C(C)C)cc1 (stereo not drawn)	TcdB GH inh 15 (no result: Mtb BioA inh)
CN(C)c1ccc(NC(=O)C2CCCN(S(=O)(=O)c3ccccc3)C2)cc1 (stereo not drawn)	DUSP3 inh 55.8 (no result: Mtb BioA inh)
O=C(c1ccc(N2CCOCC2)nc1)N1CCOCC1	none
Cc1oc(-c2ccccc2F)nc1CS(=O)(=O)CC(=O)NCCN1CCCC1	DUSP3 inh 53
CCC(=O)Nc1c2c(nn1-c1ccc(C)cc1C)CSC2	PfHsp40 rescue 48 (no result: TcdB GH inh)
COc1cc(/C=C2\C(=O)ON=C2c2ccccc2)cc(OC)c1OC	BH1578 lux ind active (no result: TcdB GH inh)
COc1ccc(C(=O)NCCNC(=O)c2cnccn2)cc1OC	DUSP3 inh 52
Cc1cc(C(=O)OCC(=O)NC2CCCC(C)C2C)c(C)o1 (stereo not drawn)	PfHsp40 rescue 62 (no result: DUSP3 inh)
CN(C)S(=O)(=O)c1ccc(C(=O)Oc2coc(CSc3ncccn3)cc2=O)cc1	PfHsp40 rescue 94 (no result: Mtb BioA inh)
CC(C)CC1NC(=O)c2cc3ccccc3cc2-n2c1nc1cc(Cl)ccc1c2=O (stereo not drawn)	Yp Topo-I inh 53.6 (no result: DUSP3 inh, PfHsp40 rescue)
Cc1cccc(-c2nnc(SCC#N)n2Cc2ccccc2)c1	none (no result: TcdB GH inh)
COC(/C=C/Nc1ccc(C)cc1)=C(C#N)C#N	none
Cc1cc(C)c2c(N=NN3CCCCC3)[nH]nc2n1	PfHsp40 rescue 85.7 (no result: Mtb BioA inh)
COc1cccc(-n2c(SCc3ccccn3)nc3c(c2=O)SCC3)c1	PfHsp40 rescue 62 (no result: Mtb BioA inh)
CCCc1cc(-c2n[nH]c(C(=O)OCC)c2-c2cscn2)c(O)cc1O	TcdB GH inh 22
O=C(NCc1nnc(SCC(=O)N2CCCC2)o1)c1cccc(C(F)(F)F)c1	none
COc1cccc(N2CCN(c3nc(-c4ccccc4C)cc(=O)[nH]3)CC2)c1	PfHsp40 rescue 108.0
O=C(Nc1cccc(Cl)c1)Nc1ccccc1C(=O)O	none
CC(C)[C@H](NC(=O)Cc1ccccc1)C(=O)OCc1cc(=O)n2c(n1)sc1ccccc12	DUSP3 inh 53.8 (no result: Mtb BioA inh)
COc1ccc(NC(=O)c2ccc(NC(=O)c3cccs3)cc2)cc1	none (no result: BH1578 lux ind)
COc1ccc(C(=O)/C(C#N)=N/Nc2ccccc2[N+](=O)[O-])cc1	none (no result: Mtb BioA inh)
O=C(CSc1ccccc1)NC(=O)NCc1ccccc1	PfHsp40 rescue 84 (no result: Mtb BioA inh)
CN(C)C(=O)[C@@H]1[C@@H](CO)[C@@H]2Cn3c(cccc3=O)[C@@H]2N1C(=O)C1CCCCC1	none (no result: BH1578 lux ind, Yp Topo-I inh, DUSP3 inh, PfHsp40 rescue)
CCOc1ccccc1OCCN1CCC(Cc2ccccc2)CC1	none (no result: TcdB GH inh)
Cc1ccc(NS(=O)(=O)c2ccc3c(c2)n(C)c(=O)n3C)c(C)c1	none
COc1cc(O)c(CC=C(C)C)c(O)c1C(=O)CCc1ccc(O)cc1	PfHsp40 rescue 210
CCN1CCN(C(c2ccc(C(F)(F)F)cc2)c2ccc3cccnc3c2O)CC1 (stereo not drawn)	PfHsp40 rescue 59.6
Cn1c(O)c(C=NC2CCN(Cc3ccccc3)CC2)c(=O)[nH]c1=O	none (no result: Mtb BioA inh)
Cc1cc(-c2cccnc2)c(C#N)c(SCc2cccc(F)c2)n1	none (no result: TcdB GH inh)
CCCCCCCCN1[C@@H](CC(=O)OC)c2cc(F)ccc2S1(=O)=O	none (no result: DUSP3 inh)
CC(C)OC(=O)NCN1C(=O)C2C3C=CC(C3)C2C1=O (stereo not drawn)	none (no result: TcdB GH inh)
CC(C)=CCC12CN3CCN(CC(C3)C1=O)C2	none (no result: TcdB GH inh)
C[C@H]1CN([C@@H](C)CO)C(=O)CCCn2nncc2CO[C@@H]1CN(C)Cc1ccc(C(=O)Nc2ccccc2N)cc1	none (no result: BH1578 lux ind, Yp Topo-I inh, DUSP3 inh, PfHsp40 rescue)
CCOC(=O)C(=Cc1ccc(-c2ccsc2C(=O)OC)o1)C(=O)OCC	none (no result: Mtb BioA inh, TcdB GH inh)
CC1CCCN(C(=O)c2cc3c(-c4ccc(Cl)cc4)nn(C)c3s2)C1 (stereo not drawn)	none
Cc1cc(C)nc(SCc2cc(=O)c(OC(=O)c3cccc([N+](=O)[O-])c3)co2)n1	none
COc1ccc(CC2(CO)CCN(C(C)COc3ccccc3)CC2)cc1 (stereo not drawn)	none (no result: Mtb BioA inh)
Cc1ccc(CCNC(=O)c2nnn(-c3cc(C)cc(C)c3)c2N)cc1	PfHsp40 rescue 48 (no result: TcdB GH inh)
CC(=O)Nc1cc(-c2ccc(F)cc2)[nH]n1	TcdB GH inh 10.6 (no result: Mtb BioA inh)
O=S(=O)(Nc1cccc(S(=O)(=O)N2CCOCC2)c1)c1ccc2c(c1)OCCO2	none (no result: Mtb BioA inh)
Cc1cc(C)n(CC(O)COc2ccccc2[N+](=O)[O-])n1 (stereo not drawn)	DUSP3 inh 56.2 (no result: Mtb BioA inh, TcdB GH inh)
Cc1ccccc1OCCN1CCC(Cc2ccccc2)CC1	PfHsp40 rescue 59
Cc1ccc(C(=O)NNC(=O)CCC(=O)Nc2cc(C)on2)cc1	none (no result: TcdB GH inh)
CSCCC(NC(=O)c1ccccc1Br)C(=O)NC(C)CCc1ccccc1 (stereo not drawn)	none
COc1ccc(OC)c(C2NC(=O)NC(C)=C2C(=O)OC2CCCCC2)c1 (stereo not drawn)	none
COc1cc(/C=N/N2C(=O)C3C4C=CC(CC4)C3C2=O)ccc1O (stereo not drawn)	TcdB GH inh 18 (no result: Mtb BioA inh)
COC1=C(c2ccccc2)C(=O)c2ccccc2C1=O	PfHsp40 rescue 223.9 (no result: Mtb BioA inh, TcdB GH inh)
CC(C)Sc1nc(NCc2ccco2)c2c3c(sc2n1)COC(C)(C)C3	none (no result: BH1578 lux ind, TcdB GH inh)
CN(Cc1ccon1)C(=O)CC1C(=O)NCCN1CC1CCCCC1 (stereo not drawn)	none (no result: Mtb BioA inh)
O=C1c2ccccc2NC(c2ccc(-c3cccc(F)c3)o2)N1O (stereo not drawn)	PfHsp40 rescue 108.7 (no result: DUSP3 inh)
O=S(=O)(NCC(c1cccnc1)N1CCc2ccccc2C1)c1ccccc1 (stereo not drawn)	none
CC(COc1ccccc1)N1CCC(CO)(Cc2ccccc2)CC1 (stereo not drawn)	DUSP3 inh 58 (no result: Mtb BioA inh)
Cc1cccc(NS(=O)(=O)c2ccc(-c3cnc(C4CC4)o3)cc2)c1C	PfHsp40 rescue 367
CC(=O)c1ccccc1N(C(=O)c1ccco1)C(C(=O)NC1CCCC1)c1ccc(C)cc1 (stereo not drawn)	DUSP3 inh 51.1
C=CCC(C(=O)OC)(C(=O)OC)c1ccc([N+](=O)[O-])cc1[N+](=O)[O-]	none (no result: Mtb BioA inh)
CC(=NNC(=S)N1CCCC1)c1ccccn1	none (no result: DUSP3 inh, PfHsp40 rescue)
O=c1cc2c(nn1Cc1cccc(Cl)c1)-c1ccccc1CC2	PfHsp40 rescue 47 (no result: TcdB GH inh)
O=[N+]([O-])c1cc(Cl)c2cccnc2c1O	PfHsp40 rescue 142 (no result: Mtb BioA inh)
COc1ccc(-n2cc(-c3ccc(OC)c(OC)c3)[nH]c2=S)cc1	DUSP3 inh 51 (no result: Mtb BioA inh)
CC1(C)Cc2c(sc3nc(-c4cc5ccccc5o4)n(N)c(=O)c23)CO1	none (no result: TcdB GH inh)
CC(=NNC(=S)N1CCC1)c1ccccn1	PfHsp40 rescue 34 (no result: Mtb BioA inh, DUSP3 inh)
Cc1ccccc1NC(=O)CNc1ccc(Cl)c(C(F)(F)F)c1	DUSP3 inh 58 (no result: TcdB GH inh)
CSCc1cc(N(C)c2ccccc2)nc(-c2ccccn2)n1	PfHsp40 rescue 111

Bioassay records from PubChem.
